# Sampled rows, rich in hits. Any-hit rate of the full collection: about 6.5%.
# Abs 340nm – compound light absorbance at 340 nm, profiling panel, artefact control, biochemical, MLSMR library, data from PS, PMK, MK assays | compound absorbance at 340 nm, fold over control | fold change at 10 µM | 65,000 tested, under 10 active | AID 708, 2007;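 active = at 10 µM dose, initial 340 nm absorbance at least 2 fold that of control wells; inactive = change under 2 fold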;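 also: initial absorbance extrapolated from kinetic A340 decline of NADH oxidation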
# Autofluor 339 – intrinsic fluorescence of library compounds, ex339/em460 – biochemical, MLSMR library, data from DPM-DC assay, artefact control, profiling panel; compound autofluorescence, ex339/em460 nm, NADH buffer; active compounds read high; 1 = no-compound wells, NADH background; fluorescence fold increase at 10 µM; 65,000 tested, 5.5% active;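 active = at 10 µM, mean starting fluorescence two-fold or more over control wells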;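 also: signal is the first read of a kinetic run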
# NADH enzymes – inhibitors of PK/LDH coupling enzymes, profiling panel, artefact control, biochemical, MLSMR library; coupled PK/LDH NADH assays, four targets; IC50, µM (highest dose often 10 µM), without a hit: at the highest dose inhibition; 65,000 tested, 0.02% active; AID 774, 2007;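 active = single-dose screening hits from any of four coupled enzyme assays that gave an IC50 when retested across doses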;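 also: the DPM-DC format reads NADH fluorescence rather than 340 nm absorbance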
# Spn PMK inh – S. pneumoniae PMK inhibitors, primary screen, biochemical, mevalonate pathway, pilot trial included. phosphomevalonate kinase (Streptococcus pneumoniae D39). purified PMK, PK/LDH-coupled NADH absorbance 340 nm. inhibition, % at 10 µM. 65,000 tested, 0.49% active. AID 539, 2006;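 active = top-ranked compounds by inhibition in the single 10 µM screen, taking a fixed number of the strongest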;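 also: 0% = full reaction with DMSO carrier and 100% = background rate without enzyme reaction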
# MK inhibit – S. pneumoniae MK inhibitors, primary screen, biochemical, PK/LDH-coupled NADH absorbance; purified MK, PK/LDH-coupled NADH absorbance 340 nm; inhibition, % at 10 µM; 65,000 tested, 0.48% active; AID 555, 2006;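 active = ranked among the strongest by inhibition in the single 10 µM screen, a fixed top-ranked set picked for dose follow-up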
# DPM-DC inhibit – S. pneumoniae DPM-DC inhibitors, primary screen, biochemical, PK/LDH-coupled NADH fluorescence; diphosphomevalonate decarboxylase (Streptococcus pneumoniae D39); purified DPM-DC; calls only at 10 µM; 65,000 tested, 0.49% active;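 active = the 320 compounds with the highest percent inhibition in the single-dose primary screen, excluding strongly autofluorescent ones, cut at about 32% in these data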;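 also: kinetic rate of NADH fluorescence loss reporting ADP formed by the decarboxylase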
# * hit, by the source's call; i = inactive; x = no result given; + = active, no number.
SMILES,Abs 340nm,Autofluor 339,NADH enzymes,Spn PMK inh,MK inhibit,DPM-DC inhibit
Cc1cccc(-c2nc(C#N)c(NC3CCCCC3)o2)c1,1.09,2.14*,11.0%,33.0,0.0,i
CCCCc1nc(NCC2CCCO2)c(C#N)c2c1COC(C)(C)C2 (stereo unspecified),1.04,2.41*,5.0%,5.0,4.0,x
CCOC(=O)c1sc2nc(N3CCOCC3)c3c(c2c1N)CCC3,1.15,3.64*,11.0%,5.0,17.0,x
N#Cc1nc(-c2cccs2)oc1NCc1ccc(Cl)cc1,1.01,3*,4.0%,9.0,12.0,x
Nc1c2c(nc3ccccc13)N(c1ccccc1)CC2,1.08,2.27*,21.0%,0.0,42.0*,x
CC(C)(C)C(=O)NC(=C(Cl)Cl)P(=O)(O)O,0.99,1.06,4.0%,10.0,1.0,i
COc1ccc(N2CCN(C3CC(=O)NC3=O)CC2)cc1 (stereo unspecified),1,1.05,6.0%,0.0,11.0,i
CCS(=O)(=O)N1CCN(C(C)CCc2ccccc2)CC1 (stereo unspecified),1.06,1.06,15.0%,2.0,42.0*,i
Cc1c(O)c(CN2CCCC2)cc2c1oc(=O)c1ccccc12,1.05,1.17,2.0%,3.0,2.0,i
COC(=O)CSc1nc2cc(C)cc(C)c2cc1C#N,1.04,1.13,6.0%,12.0,0.0,i
CCn1ncc(C2=NOC(C(=O)NCCc3ccccc3)C2)c1C (stereo unspecified),0.99,1.06,0.0%,0.0,1.0,i
Oc1ccccc1-c1nc(NCC2CCCO2)c2ccccc2n1 (stereo unspecified),1.11,1.14,4.0%,6.0,7.0,i
COc1ccc(C2C(=O)N(C3CCCCC3)CC(=O)N2CCc2ccccc2)cc1OC (stereo unspecified),1.01,1,9.0%,26.0*,0.0,i
COc1cc2c(cc1OC)-c1cc(NCc3ccccn3)nc(=O)n1CC2,1.18,3.35*,35.0%,17.0,52.0*,x
CCN1CCN(Cc2nc3c(c(=O)n(C)c(=O)n3C)n2Cc2ccc(Cl)cc2Cl)CC1,1.03,1.03,2.0%,6.0,0.0,i
Cc1ccc(OCC(=O)Nc2ccc(-c3nc4ncccc4o3)cc2)c(C)c1,1.16,2.17*,0.0%,0.0,0.0,x
COc1cccc(/C=N\n2c(C)nnc2C)c1OC,1.03,1.09,16.0%,0.0,5.0,+
CCCCCC(=O)Nc1ccc2oc(-c3cncc(Br)c3)nc2c1,0.98,2.53*,15.0%,7.0,9.0,i
O=C(c1cc2c(=O)n3ccccc3nc2s1)N1CCOCC1,1.09,4.93*,10.0%,19.0,0.0,x
COc1ccc(CNc2oc(C)nc2C#N)cc1,1.02,1,5.0%,8.0,7.0,i
N#Cc1nc(-c2ccco2)oc1N1CCC(C(N)=O)CC1,1.04,3.93*,13.0%,14.0,11.0,x
O=c1[nH]c2c(s1)C(c1ccco1)C1C3CCC(C3)C1S2 (stereo unspecified),1.01,1.04,2.0%,0.0,10.0,i
O=C(c1cc2nc3c(c(C(F)(F)F)n2n1)CCc1ccccc1-3)N1CCN2CCCC2C1 (stereo unspecified),1.05,1.42,5.0%,15.0,0.0,i
COc1ccc(C)cc1NC(=O)c1cc2c(C)nc3ccccc3c2o1,1.06,4.99*,7.0%,6.0,8.0,x
CC(C)n1c2ccccc2c2nc3ccccc3nc21,1.1,2.69*,5.0%,0.0,0.0,i
SMILES,Abs 340nm,Autofluor 339,NADH enzymes,Spn PMK inh,MK inhibit,DPM-DC inhibit
CCOc1ccc(C(=O)NCCCN(CC)CC)cc1,1.02,1.09,3.0%,0.0,8.0,i
CCc1cc2c(=O)c(-c3nc4ccccc4n3C)c(C)oc2c(CN2CCOCC2)c1O,1.07,2.11*,5.0%,5.0,4.0,x
CCN(CC)CCOC(=O)c1cccc(Br)c1,1,1.06,1.0%,1.0,x,i
Cc1noc(C)c1CSc1ccc2ccccc2n1,1.03,1.11,5.0%,7.0,7.0,i
O=C(NCc1ccco1)c1ccccc1Nc1ccc(F)cc1,1,0.99,1.0%,0.0,7.0,i
CCc1cc(=O)oc2c(C)c(O)c(CN3CCCCC3)cc12,1.16,3.91*,9.0%,8.0,10.0,x
CC1CN(Cc2nc3c(c(=O)[nH]c(=O)n3C)n2CCCc2ccccc2)CC(C)O1 (stereo unspecified),0.99,1.11,2.0%,3.0,4.0,i
CCn1nc(NC(=O)c2ccco2)c2cc3ccccc3nc21,1.01,1.37,1.0%,2.0,0.0,i
CCn1c(NC(=O)Nc2ccccc2OC)nc2ccccc21,1.05,1.08,3.0%,0.0,10.0,i
O=C1NC(c2ccc3c(c2)OCO3)Oc2ccccc21 (stereo unspecified),1.02,1.26,4.0%,0.0,12.0,i
O=C1NC(c2ccccc2)(C(F)(F)F)C(=O)N1Cc1cccnc1 (stereo unspecified),1.03,1.11,8.0%,5.0,14.0,i
COc1ccc(Nc2oc(-c3cccs3)nc2C#N)cc1,1.08,1.9,9.0%,2.0,0.0,i
CCN1CCN(C(=O)CCCCCn2c(=O)[nH]c3cc(C(=O)OC)ccc3c2=O)CC1,0.98,2.63*,10.0%,19.0,3.0,i
CN(C)c1ccc(-c2noc(-c3ccccc3O)n2)cc1,1.03,5.27*,8.0%,8.0,8.0,x
CCOC(=O)c1cnc2sc3c(n2c1=O)CCCC3,1.1,5.04*,9.0%,15.0,3.0,x
Cc1cc2n(n1)C(c1cn(-c3ccccc3)nc1C)Nc1ccccc1-2 (stereo unspecified),1.01,2.15*,8.0%,4.0,10.0,i
O=c1oc2cc(OCc3nn[nH]n3)ccc2c2c1CCCC2,1.11,3.8*,2.0%,3.0,0.0,x
COc1ccc(C)cc1N(C(=O)CNC(=O)c1ccco1)C(C(=O)NC1CCCC1)c1cccnc1 (stereo unspecified),1.01,1.1,3.0%,3.0,6.0,i
Clc1cc(Br)ccc1OCCOCCN1CCOCC1,1.02,1.11,15.0%,1.0,44.0*,i
CC(=O)Nc1ccc2nc(-c3cccs3)[nH]c2c1,1.11,2.29*,5.0%,8.0,2.0,x
CCOc1cc(C(=O)NCc2nnc(SCC(=O)OC)n2C)cc(OCC)c1OCC,1,1.03,12.0%,12.0*,0.0,i
COc1ccc2c(c1)c1ncnc(N3CCN(Cc4ccc5c(c4)OCO5)CC3)c1n2C,1,3.23*,6.0%,7.0,5.0,i
Cc1nn(-c2ccccc2)c2sc(C(=O)N3CCOCC3)cc12,1.01,1.07,1.0%,7.0,3.0,i

# Screens: PubChem, SRMLSC
